About 83,000 compounds went through this panel and 20% of them were active in at least one assay; those are over-represented in the sample as a whole.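 Each cell line was grown in a 96-well plate and treated with one concentration of compound for 48 hours. Values below 10 were considered active.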 The source made the active and inactive calls.
How the values were obtained:
Assay in all cases: NCI-60 one-dose screen, 48 h (100 = growth as untreated, 0 = no growth, -100 = all killed)
Details in all cases: 10 µM unless noted
NCI-H23 lung = tested on: NCI-H23 lung
NCI-H226 lung = tested on: NCI-H226 lung
NCI-H322M lung = tested on: NCI-H322M lung
HOP-62 NSCLC = tested on: HOP-62 NSCLC
NCI-H460 lung = tested on: NCI-H460 lung
HOP-92 NSCLC = tested on: HOP-92 NSCLC
NCI-H522 lung = tested on: NCI-H522 lung
A549/ATCC NSCLC = tested on: A549/ATCC NSCLC
786-0 renal = tested on: 786-0 renal
COLO 205 colon = tested on: COLO 205 colon
DU-145 prostate = tested on: DU-145 prostate
K-562 leukemia = tested on: K-562 leukemia
MALME-3M melanoma = tested on: MALME-3M melanoma
MDA-MB-231 breast = tested on: MDA-MB-231 breast
RXF 393 renal = tested on: RXF 393 renal
SF-268 CNS = tested on: SF-268 CNS
SF-295 CNS = tested on: SF-295 CNS
SF-539 CNS = tested on: SF-539 CNS
UACC-257 melanoma = tested on: UACC-257 melanoma
M14 melanoma = tested on: M14 melanoma

Measured: growth

CC(=O)Nc1ccc(-n2cnc3cc(-c4ccc(OCCN5CCCCC5)cc4)ccc32)cc1
active: NCI-H460 lung 4.54% | A549/ATCC NSCLC -3.26% | 786-0 renal -40.9% | K-562 leukemia 1.57%
inactive: NCI-H23 lung 73.2% | NCI-H226 lung 74.1% | NCI-H322M lung 104% | HOP-62 NSCLC 82.5% | HOP-92 NSCLC 105% | NCI-H522 lung 91.9% | COLO 205 colon 107% | DU-145 prostate 89.3% | MALME-3M melanoma 77.5% | MDA-MB-231 breast 76.1% | RXF 393 renal 80.4% | SF-268 CNS 84.1% | SF-295 CNS 96.7% | SF-539 CNS 14.4% | UACC-257 melanoma 108% | M14 melanoma 47.1%

COc1ccc(/C=N/NC(=O)c2cnn3c2NC(c2ccccc2)C3)cc1OC (stereo not given)
inactive: NCI-H23 lung 73.9% | NCI-H226 lung 94.1% | NCI-H322M lung 75.4% | HOP-62 NSCLC 60% | NCI-H460 lung 28.3% | HOP-92 NSCLC 73.2% | NCI-H522 lung 42.8% | A549/ATCC NSCLC 54.2% | 786-0 renal 76.2% | COLO 205 colon 45.7% | DU-145 prostate 81.1% | K-562 leukemia 24.1% | MALME-3M melanoma 76.4% | MDA-MB-231 breast 66% | RXF 393 renal 78.2% | SF-268 CNS 73.7% | SF-295 CNS 36.3% | SF-539 CNS 63.4% | UACC-257 melanoma 77.9% | M14 melanoma 45.5%

O=C(C1CCC1)N1N=C(c2ccc(-n3ccc(C(F)(F)F)n3)cc2)CC1c1ccc[nH]1 (stereo not given)
inactive: NCI-H23 lung 101% | NCI-H226 lung 107% | NCI-H322M lung 90.1% | HOP-62 NSCLC 108% | NCI-H460 lung 101% | HOP-92 NSCLC 130% | NCI-H522 lung 84.7% | A549/ATCC NSCLC 89.3% | 786-0 renal 95.8% | COLO 205 colon 113% | DU-145 prostate 103% | K-562 leukemia 77.4% | MALME-3M melanoma 98.6% | MDA-MB-231 breast 83.1% | RXF 393 renal 115% | SF-268 CNS 102% | SF-295 CNS 95% | SF-539 CNS 98% | UACC-257 melanoma 92.2% | M14 melanoma 93.2%

CCSCC1CC(O)(c2ccccc2)CC(c2ccc(F)cc2)O1 (stereo not given)
inactive: NCI-H23 lung 26.6% | NCI-H226 lung 24.6% | NCI-H322M lung 45.4% | HOP-62 NSCLC 26.2% | NCI-H522 lung 53.9% | A549/ATCC NSCLC 20.7% | K-562 leukemia 11.9% | MDA-MB-231 breast 20.6% | SF-268 CNS 20% | SF-539 CNS 36.5% | UACC-257 melanoma 35.7%
active: NCI-H460 lung -30.9% | HOP-92 NSCLC -9.6% | 786-0 renal -23.7% | COLO 205 colon -94.8% | DU-145 prostate 9.94% | MALME-3M melanoma -17.8% | RXF 393 renal -5.44% | SF-295 CNS -14.8% | M14 melanoma 5.84%

N#CC(C#N)=Cc1cc2ccccc2nc1Oc1ccc(C(F)(F)F)cc1
inactive: NCI-H23 lung 81.8% | NCI-H226 lung 77.1% | NCI-H322M lung 99.2% | HOP-62 NSCLC 93.7% | NCI-H460 lung 97.4% | HOP-92 NSCLC 48.7% | NCI-H522 lung 91.8% | A549/ATCC NSCLC 99.5% | 786-0 renal 98.8% | COLO 205 colon 101% | DU-145 prostate 99.1% | K-562 leukemia 64.5% | MALME-3M melanoma 98.8% | MDA-MB-231 breast 84.5% | RXF 393 renal 92.3% | SF-268 CNS 84.4% | SF-295 CNS 92.2% | SF-539 CNS 96.9% | UACC-257 melanoma 106% | M14 melanoma 92.8%

COc1cc(/C=C/c2cc(O)c(C(C)=O)c(O)c2)cc2c1O[C@]1(C)CC[C@@H](O)C(C)(C)[C@H]1C2
inactive: NCI-H23 lung 73.6% | NCI-H226 lung 89% | NCI-H322M lung 76.2% | HOP-62 NSCLC 52.7% | NCI-H460 lung 76.3% | HOP-92 NSCLC 95.5% | NCI-H522 lung 79% | A549/ATCC NSCLC 81.4% | COLO 205 colon 94.5% | DU-145 prostate 74.5% | K-562 leukemia 31.6% | MALME-3M melanoma 65.8% | MDA-MB-231 breast 37.6% | SF-268 CNS 55.8% | UACC-257 melanoma 76.4% | M14 melanoma 51.5%
active: 786-0 renal 7.29% | RXF 393 renal -19.4% | SF-295 CNS 8.72% | SF-539 CNS 9.14%

Cc1ccc(/C=C(/C#N)n2nnc3cccc(F)c32)cc1
active: NCI-H23 lung 4.73% | NCI-H460 lung -34.8% | HOP-92 NSCLC -6.05% | 786-0 renal 1.78% | COLO 205 colon -19.5% | DU-145 prostate -24.9% | K-562 leukemia 6.48% | MDA-MB-231 breast -38.5% | RXF 393 renal -51.4% | SF-539 CNS -48.1% | M14 melanoma -13.6%
inactive: NCI-H226 lung 23% | NCI-H322M lung 16.3% | HOP-62 NSCLC 21.8% | NCI-H522 lung 11.6% | A549/ATCC NSCLC 11.5% | MALME-3M melanoma 36.3% | SF-268 CNS 21.2% | SF-295 CNS 16.2% | UACC-257 melanoma 52.8%

COc1cc2oc(-c3cccc(C(=O)Nc4ccc5c(c4)OCO5)c3)cc(=O)c2c(O)c1OC
inactive: NCI-H23 lung 72.7% | NCI-H226 lung 78.5% | NCI-H322M lung 81% | HOP-62 NSCLC 60.4% | NCI-H460 lung 54.3% | HOP-92 NSCLC 73% | NCI-H522 lung 76% | A549/ATCC NSCLC 74.9% | 786-0 renal 64.3% | COLO 205 colon 94.8% | DU-145 prostate 80.4% | K-562 leukemia 94.5% | MALME-3M melanoma 88.1% | MDA-MB-231 breast 68.1% | RXF 393 renal 81.5% | SF-268 CNS 58.7% | SF-295 CNS 92.1% | SF-539 CNS 88.8% | UACC-257 melanoma 78.2% | M14 melanoma 89.7%

COc1cc2cc(CN3CCN(c4nccc(-c5ccc6ccccc6c5)n4)CC3)c(=O)[nH]c2cc1OC
inactive: NCI-H23 lung 97.3% | NCI-H226 lung 96.5% | NCI-H322M lung 98.4% | HOP-62 NSCLC 96.2% | HOP-92 NSCLC 98.4% | NCI-H522 lung 85.6% | 786-0 renal 32.7% | COLO 205 colon 80% | DU-145 prostate 74% | K-562 leukemia 13.6% | MALME-3M melanoma 103% | MDA-MB-231 breast 73.8% | RXF 393 renal 81.8% | SF-268 CNS 94% | SF-295 CNS 101% | SF-539 CNS 110% | UACC-257 melanoma 77% | M14 melanoma 109%
active: NCI-H460 lung -35.9% | A549/ATCC NSCLC 2.34%

CCOc1ccc(/C=N/Nc2cc(C)nc3ccc(Br)cc23)cc1
inactive: NCI-H23 lung 82.2% | NCI-H226 lung 92.7% | NCI-H322M lung 93.5% | HOP-62 NSCLC 96.5% | NCI-H460 lung 87.2% | HOP-92 NSCLC 57.5% | NCI-H522 lung 97.7% | A549/ATCC NSCLC 82% | 786-0 renal 96.1% | COLO 205 colon 96.2% | DU-145 prostate 94.2% | K-562 leukemia 20.2% | MALME-3M melanoma 102% | MDA-MB-231 breast 68.5% | RXF 393 renal 85.8% | SF-268 CNS 99.7% | SF-295 CNS 82.7% | SF-539 CNS 102% | UACC-257 melanoma 96% | M14 melanoma 94%

CC(=O)Nc1ccc(-c2ccc3c(c2)NC(=O)/C3=C\c2ccc[nH]2)cc1
inactive: NCI-H23 lung 52.5% | NCI-H226 lung 85.8% | NCI-H322M lung 64.5% | HOP-62 NSCLC 95.7% | NCI-H460 lung 50.1% | HOP-92 NSCLC 130% | NCI-H522 lung 59.3% | A549/ATCC NSCLC 92.4% | 786-0 renal 99.3% | COLO 205 colon 139% | DU-145 prostate 72% | K-562 leukemia 96.1% | MALME-3M melanoma 109% | MDA-MB-231 breast 80.7% | RXF 393 renal 104% | SF-268 CNS 92.1% | SF-295 CNS 87.2% | SF-539 CNS 81.4% | UACC-257 melanoma 119% | M14 melanoma 105%

O=C1Nc2cc(-c3cccc([N+](=O)[O-])c3)ccc2/C1=C/c1ccc[nH]1
inactive: NCI-H23 lung 48.4% | NCI-H226 lung 50.6% | NCI-H322M lung 58.3% | HOP-62 NSCLC 76.4% | NCI-H460 lung 47.6% | HOP-92 NSCLC 72.5% | NCI-H522 lung 78.3% | A549/ATCC NSCLC 101% | 786-0 renal 107% | COLO 205 colon 85.9% | DU-145 prostate 111% | K-562 leukemia 72.2% | MALME-3M melanoma 89% | MDA-MB-231 breast 39.5% | RXF 393 renal 82.1% | SF-268 CNS 97.1% | SF-295 CNS 99.8% | SF-539 CNS 93.5% | UACC-257 melanoma 107% | M14 melanoma 89.8%

O=C(/C=C/c1ccc(F)cc1)c1ccc(NC(=O)N2CCN(c3cc4c(cc3F)c(=O)c(C(=O)O)cn4C3CC3)CC2)cc1
inactive: NCI-H23 lung 92.8% | NCI-H226 lung 96.1% | NCI-H322M lung 100% | HOP-62 NSCLC 98% | NCI-H460 lung 82.9% | HOP-92 NSCLC 88.5% | NCI-H522 lung 87% | A549/ATCC NSCLC 102% | 786-0 renal 92.4% | COLO 205 colon 115% | DU-145 prostate 103% | K-562 leukemia 91.2% | MALME-3M melanoma 91.3% | MDA-MB-231 breast 89.7% | RXF 393 renal 98.3% | SF-268 CNS 89.9% | SF-295 CNS 98.7% | SF-539 CNS 94.1% | UACC-257 melanoma 97.2% | M14 melanoma 97.8%

Nc1c(C(=O)Nc2ccnc3ccccc23)sc2nc3c(cc12)CN(Cc1ccccc1)CC3
inactive: NCI-H23 lung 70.3% | NCI-H226 lung 53.1% | NCI-H322M lung 90.3% | HOP-62 NSCLC 111% | NCI-H460 lung 87.4% | HOP-92 NSCLC 66.7% | NCI-H522 lung 70.1% | A549/ATCC NSCLC 85.1% | 786-0 renal 66.3% | COLO 205 colon 97.3% | DU-145 prostate 85.6% | K-562 leukemia 38.5% | MALME-3M melanoma 96% | MDA-MB-231 breast 67.7% | RXF 393 renal 96.1% | SF-268 CNS 87.8% | SF-295 CNS 75.2% | SF-539 CNS 99.1% | UACC-257 melanoma 78.8% | M14 melanoma 41.9%

— PubChem BioAssay (NCI)
